# In the library only some 8.1% were active in any assay of this set; here they are far more common.
# MCF10A rereplic: inducers of DNA re-replication in MCF 10A breast cells | Potency, µM (top dose mostly 46.1 µM), for inactives: at the highest dose activity, positive = re-replication, most hits filed as activators | MCF 10A DNA re-replication, Hoechst nuclear intensity, 48 h | actives 2.9% (n = 350,000); note: % of control where 0% means no effect; nearly all actives have a fitted effect of over 50% in size
# ELG1 DNA repair: inhibitors of ELG1-dependent DNA repair in HEK293T cells. HEK293T ELG1-luciferase reporter, luminescence, 16 h; DNA damage induced by 5-fluorouridine. Potency, µM (series often up to 46.1 µM), inactives show top-dose activity change, negative = inhibition, most hits filed as inhibitors. actives 2.3% (n = 330,000); note: % is set by controls: 0 for no effect and ±100 for the full control effect; nearly all actives have a fitted effect of over 55% in size
#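 Luminescence from the luciferase reporter, measured 30 min after ONE-Glo reagent at room temperature, was the read-out. Beforehand, 2,000 cells per well were exposed for 16 hr at 37 °C to 5-fluorouridine together with compound or vehicle.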
# KB-V1 MDR tox: kills drug-selected multidrug resistant KB-V1 cells | KB-V1 MDR cells viability, CellTiter-Glo, 72 h | Potency, µM (doses to about 46.1 µM), most hits filed as cytotoxic | actives 3.4% (n = 400,000) | AID 1347076; note: % is set by controls: 0 for no effect and ±100 for the full control effect; nearly all actives have a fitted effect of over 60% in size
#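 Cytotoxicity toward P-gp-expressing KB-V1 cells was determined as loss of CellTiter-Glo luminescence after 72 h at 37 degrees C. Compounds were tested in quantitative HTS format across a concentration range, with curves fitted to normalized data.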
# KB-3-1 tox: KB-3-1 parental cell cytotoxicity. KB-3-1 viability, CellTiter-Glo ATP luminescence, 72 h. Potency, µM (titrated, usually from 46.1 µM), actives largely listed as cytotoxic. actives 1.4% (n = 400,000). AID 1347075; note: % is set by controls: 0 for no effect and ±100 for the full control effect; nearly all actives have a fitted effect of over 60% in size
#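 KB-3-1 parental drug-naive adenocarcinoma cells in DMEM/10% FBS, incubated 72 h at 37 C with pin-transferred compounds across a concentration series. Viability by CellTiter-Glo luminescence; concentration-response curves fitted after normalization.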
# SW480 rerep: DNA re-replication induction in SW480 cells; SW480 DNA re-replication, Hoechst DNA content imaging, 48 h; Potency, µM (titrated, usually from 46.1 µM), for the others: at the highest dose re-replication activation, hits mostly activators; actives 1.8% (n = 340,000); AID 624297; note: % of control where 0% means no effect; nearly all actives have a fitted effect of over 55% in size
#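 Image-based DNA-content assay: after two days of treatment, nuclei were labelled with the DNA dye Hoechst and imaged, and hits were compounds raising the count of nuclei showing high fluorescence intensity.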
# * hit, by the source's call; i = inactive; ? = inconclusive; · = not tested or not shown. Calls come from the whole dose curve; as a rule, active = well fitted curve in the direction sought with a large enough effect; inconclusive = small, poorly fitted or top-dose-only effect, or another doubt; inactive = no such curve, though single readings can be large; an effect the other way counts as inactive or inconclusive. Potency is the fitted concentration of half-maximal effect.
SMILES,MCF10A rereplic,ELG1 DNA repair,KB-V1 MDR tox,KB-3-1 tox,SW480 rerep
CCOc1cc(C(=O)Nc2cc(C)on2)cc(OCC)c1OCC,22%,21µM*,i,i,-20%
CCc1ccc(N(C)S(=O)(=O)c2ccc3[nH]cc(C(=O)NCC4CCCO4)c(=O)c3c2)cc1 (centres undefined),·,·,i,i,·
Cc1cc(Sc2nnc(/N=C/N(C)C)s2)c2ccccc2n1,9.2µM*,-4%,i,?,?
CCc1ccc(/C=N/NC(=O)c2cc(C3CC3)nc3ccccc23)s1,7.3µM*,?,5.2µM*,5.2µM*,18µM*
CCOc1ccc(CC(=O)NNC(=S)NC)cc1,1.3µM*,0%,i,i,-56%
COc1ccc(/C=C/C(=O)N(C)CC(=O)Nc2cccc(F)c2)cc1S(=O)(=O)N1CCCCC1,?,?,i,21µM*,21µM*
CCn1c2ccccc2c2cc(CN3CCN(S(C)(=O)=O)CC3)ccc21,22%,?,3.3µM*,i,12%
Cc1ccc(-c2noc(C3CCCN(C(=O)c4ccc(F)cc4F)C3)n2)cc1 (centres undefined),?,-14%,?,?,4%
OCc1cnc(SCc2ccccc2)n1Cc1ccccc1,0%,-6%,i,i,11%
O=C(OCC(=O)N1CCCc2ccccc21)c1cc(S(=O)(=O)N2CCOCC2)ccc1Cl,5%,-18%,i,i,-174%
Cc1ccc(NC(=O)CCC(=O)NNC(=S)Nc2ccc(F)cc2)c(C)c1,-21%,13%,?,?,-12%
Cc1cc(-c2ccc(S(=O)(=O)Nc3ccc(C#N)cc3)s2)on1,1%,6%,i,i,-27%
COCCCn1c(=N)c(C(=O)NCC2CCCO2)cc2c(=O)n3cccc(C)c3nc21 (centres undefined),13µM*,?,?,?,6.5µM*
CC1Cn2c(nnc2-c2ccc(F)cc2)S1 (centres undefined),12%,8%,i,i,-9%
Cc1ccc(C(=O)NC(=S)Nc2cccc3c(C)cc(C)nc23)cc1,?,8%,15µM*,?,-1%
COC(=O)C1=CN(c2ccc(OC)cc2OC)C(N)=C(C#N)C1c1cccc([N+](=O)[O-])c1 (centres undefined),·,·,2.3µM*,2.1µM*,·
Cc1ccccc1NC(=O)Cc1nc(COC(=O)CCOc2ccccc2)cs1,-1%,-7%,?,i,-8%
COc1ccc(-n2nc(C(=O)NCC(=O)NC(C)C)c3ccccc3c2=O)cc1,-4%,-1%,i,i,-9%
CCOc1ccc(NC(=O)c2cccc3ccccc23)cc1,24%,-24%,5.8µM*,?,?
Cc1ccc(NC(=O)CSc2nnc(N)s2)c(C)c1,·,·,i,i,·
Cc1c(NC(=O)c2cc(-c3ccc(F)cc3)nc3ccccc23)c(=O)n(-c2ccccc2)n1C,?,8.2µM*,?,?,4%
O=C(O)CCc1ccc(-c2ccc(Cl)cc2)o1,21µM*,?,i,i,?
CCc1ccc(C(=O)COC(=O)c2ccccc2OC)cc1,17%,20%,·,·,-6%
COc1ccc(-c2nnc3n2N=C(c2ccccc2)CS3)cc1OC,·,-3%,·,·,·
COc1ccc(OC)c(NC(=O)C2CCCN(S(=O)(=O)c3ccc(-n4cnnn4)cc3)C2)c1 (centres undefined),27%,26µM*,i,?,-6%
Cc1ccc(C(=O)N/C(=C/c2ccc(-c3ccc(Br)cc3)o2)C(=O)NC2CCS(=O)(=O)C2)cc1 (centres undefined),?,15%,?,i,24%
Cc1cc(-c2ccc(C(C)C)c(S(=O)(=O)N3CCC(C)CC3)c2)on1,-3%,?,i,21µM*,-1%
CC1CCCC(NC(=O)C2COc3ccccc3O2)C1C (centres undefined),12%,0%,13µM*,i,-7%
CCCN(CC(=O)Nc1ccccc1C)C(=O)COc1c(Cl)cccc1Cl,4%,19%,5.8µM*,i,5%
